We go through 202 variants from a collection of fitness landscapes (doi:10.1126/science.1257360).

The full ranking holds about 140,000 sequences; the median of “enrichment ratio after two sorts for PhoP signalling” is about 0, and the highest 2% start at about 11. This excerpt belongs to a sample that is enriched for the highest values.

To fix the notation:
B1: PhoQ; a variant is named by its letters at X, in order, P23837 (parent)
chain: MKKLLRLFFPLSLRVRFLLATAAVVLVLSLAYGMVALIGYSVSFDKTTFRLLRGESNLFYTLAKWENNKLHVELPENIDKQSPTMTLIYDENGQLLWAQRDVPWLMKMIQPDWLKSNGFHEIEADVNDTSLLLSGDHSIQQQLQEVREDDDDAEMTHSVAVNVYPATSRMPKLTIVVVDTIPVELKSSYMVWSWFIYVLSANLLLVIPLLWVAAWWSLRPIEALAKEVRELEEHNRELLNPATTRELTSLVRNLNRLLKSERERYDKYRTTLTDLTHSLKTPLXXLQXXLRSLRSEKMSVSDAEPVMLEQISRISQQIGYYLHRASMRGGTLLSRELHPVAPLLDNLTSALNKVYQRKGVNISLDISPEISFVGEQNDFVEVMGNVLDNACKYCLEFVEISARQTDEHLYIVVEDDGPGIPLSKREVIFDRGQRVDTLRPGQGVGLAVAREITEQYEGKIVAGESMLGGARMEVIFGRQHSAPKDE

The experiment covers variants of B1. Put plainly: enrichment ratio after two sorts for PhoP signalling (ratio (wild type AVST 3.29)); higher = more functional. Conditions: with PhoP (E. coli).
Regarding THIS, the enrichment ratio was at most 0.25.
As for SFLI, the figure is 0.615; as for AHTY, at most 0.25; as for AITY, 3.48.
With SSDK the figure was at most 0.25; with SATS, 14.2.
As for SSLI, the figure is 18.9; as for HATY, at most 0.25.
As for AETY, the enrichment ratio is 16.
As to NNTY, the enrichment ratio was at most 0.25.
As for SATC, the figure is 5.33; as for SATD, at most 0.25.
With TMTY the figure was 12.9; with IYRF, at most 0.25; with VMFP, at most 0.25.
Consider EPNR, for which the enrichment ratio is at most 0.25.
With LVNK the figure was at most 0.25; with AYMN, at most 0.25; with SQGS, 7.13.
With NISG the figure was at most 0.25; with NDHH, at most 0.25; with FQTY, at most 0.25.
With KSAY the figure was 0.715; with SQTY, 8.07.
On to DHTY, for which the enrichment ratio was at most 0.25.
As for KYTY, the figure is at most 0.25; as for TSAY, 11.6; as for MMTY, at most 0.25.
Take TQTY: the enrichment ratio came to 17.5.
Turning to LCTY, the enrichment ratio was at most 0.25.
With FSAY the figure was at most 0.25; with TSTY, 11.6; with SITY, 12.7.
Turning to HMAW, the enrichment ratio is at most 0.25.
As for ILRI, the figure is at most 0.25; as for DLNY, at most 0.25.
WPQA: the enrichment ratio was at most 0.25.
As for KSTY, the figure is at most 0.25.
With KSWY the figure was at most 0.25; with KATY, at most 0.25; with NATY, at most 0.25.
As for SATY, the figure is 12.7; as for QETY, at most 0.25.
Regarding NVTY, the enrichment ratio was at most 0.25.
As for SETY, the figure is 15; as for SSTY, 11.3; as for TKWY, 12.9.
As for AKWY, the figure is at most 0.25; as for METY, 3.22.
As for VMNQ, the figure is at most 0.25; as for KFEC, at most 0.25; as for WKRY, at most 0.25.
SIGY: the enrichment ratio worked out at 14.3.
With TSWY the figure was 14.1.
Turning to LCWY, the enrichment ratio is at most 0.25.
With SLGY the figure was 1.84; with MMWY, at most 0.25; with KYGY, at most 0.25.
With VGCD the figure was at most 0.25; with MAMQ, at most 0.25.
With QPGQ the figure was at most 0.25; with FAVQ, at most 0.25; with QGGQ, 8.17.
As to FAMQ, the enrichment ratio was 45.
With QAGQ, the enrichment ratio amounted to 24.5.
As for NAGQ, the figure is at most 0.25.
As to QAMQ, the enrichment ratio turned out to be 44.4.
As for QAVQ, the figure is at most 0.25; as for QAMV, at most 0.25.
With TPGQ the figure was 16.
As for QAGD, the figure is at most 0.25; as for KRHT, at most 0.25.
Turning to IASQ, the enrichment ratio was at most 0.25.
As for FDMR, the figure is at most 0.25; as for HIEP, at most 0.25.
With ITVA the figure was at most 0.25.
As for SHRP, the figure is at most 0.25; as for NRKT, at most 0.25; as for GQLV, 7.76.
In the case of SALF, the enrichment ratio turned out to be 9.67.
As for KRAM, the figure is at most 0.25.
With MDPE the figure was at most 0.25; with EKES, at most 0.25.
With ASSK the figure was at most 0.25; with ASKA, at most 0.25; with ASHP, at most 0.25.
As for ASSR, the enrichment ratio was at most 0.25.
With ASSS the figure was 11.9; with ASSQ, 14.5.
Consider VWGF, for which the enrichment ratio is at most 0.25.
As for SDHM, the figure is at most 0.25; as for AQDN, at most 0.25; as for PECQ, at most 0.25.
With IETV the figure was at most 0.25; with GVGF, 12; with GYGF, at most 0.25.
Regarding GGGF, the enrichment ratio is at most 0.25.
With GVHF the figure was at most 0.25.
As for GNSF, the figure is 1.14; as for GVSF, 11.8; as for DDND, at most 0.25.
As for QPHR, the figure is at most 0.25; as for FDYT, at most 0.25; as for YIRR, at most 0.25.
As for TSNF, the enrichment ratio stood at 16.1.
As for TSWA, the figure is 15.4.
As for KSHV, the figure is at most 0.25; as for KSNF, at most 0.25; as for KSCH, at most 0.25.
As to THHV, the enrichment ratio is at most 0.25.
Turning to TSCH, the enrichment ratio is 15.8.
With KSWA the figure was at most 0.25; with FSCH, 0.442.
As for MMNF, the figure is at most 0.25.
For the variant MMWA, the enrichment ratio is at most 0.25.
As for TSHV, the figure is 13.7; as for QSCS, at most 0.25; as for SYVA, at most 0.25.
As for GMCC, the figure is at most 0.25; as for FQGH, at most 0.25.
With NRAM the figure was at most 0.25; with KRFS, at most 0.25.
Consider CNWS, for which the enrichment ratio was at most 0.25.
With RPDF the figure was at most 0.25; with KFLF, at most 0.25.
With SCDN the figure was at most 0.25.
As for PMCH, the figure is at most 0.25; as for TSTI, 22; as for TSHE, 5.88.
As to TSTA, the enrichment ratio amounted to 14.2.
As for WITI, the figure is at most 0.25; as for WSEI, at most 0.25.
Turning to MMTA, the enrichment ratio is at most 0.25.
As for KSEI, the figure is at most 0.25.
As for TSEI, the figure is 15.3.
As for LCTA, the figure is at most 0.25; as for KSHF, at most 0.25; as for MMTI, at most 0.25.
As to TSHF, the enrichment ratio was 13.4.
Turning to LGWN, the enrichment ratio is at most 0.25.
As for TWGR, the figure is at most 0.25.
As for FHQM, the figure is at most 0.25.
With TARV the figure was at most 0.25.
As for QSIY, the enrichment ratio is at most 0.25.
With KSHQ the figure was at most 0.25; with THHQ, at most 0.25.
With TSHQ the figure was 11.8; with DFQV, at most 0.25; with WHCG, at most 0.25.
As for AQTC, the figure is 9.55; as for AQNL, at most 0.25; as for AQLA, 19.
With AQLS, the enrichment ratio was found to be 10.2.
As for AQLT, the enrichment ratio is 8.16.
As for AQLN, the figure is 31.6; as for AQTS, 12.8.
As for AQTK, the figure is at most 0.25; as for AQCN, 4.1; as for FEWS, at most 0.25.
Turning to RCQR, the enrichment ratio was at most 0.25.
As for FLMM, the figure is 1.72.
As for YNDD, the figure is at most 0.25; as for IFQD, at most 0.25; as for AKFS, at most 0.25.
As to TMMH, the enrichment ratio came to 5.83.
With TMPE the figure was at most 0.25; with TMCE, 21.2.
With EMCG the figure was at most 0.25; with DMCV, at most 0.25.
With NNCV, the enrichment ratio was at most 0.25.
With TMCG the figure was 15.
Turning to KMCG, the enrichment ratio is at most 0.25.
With TMIE the figure was at most 0.25; with TMCH, 15.9; with TMCV, 13.2.
With HACH the figure was at most 0.25; with NTFT, at most 0.25; with DACN, at most 0.25.
With YKFT the figure was at most 0.25; with VRAW, at most 0.25.
As to EVCN, the enrichment ratio is at most 0.25.
In the case of PEAM, the enrichment ratio was at most 0.25.
As for EYVE, the figure is at most 0.25; as for HGYS, at most 0.25; as for QTTN, at most 0.25.
With SFNA the figure was at most 0.25; with MWTS, at most 0.25; with PLKT, at most 0.25.
In the case of RNTM, the enrichment ratio is at most 0.25.
With WPSM the figure was at most 0.25.
With NMKE the figure was at most 0.25.
As for MMSE, the figure is at most 0.25.
For TMCS, the enrichment ratio was found to be 16.8.
As for THGE, the figure is at most 0.25; as for TMKE, 13.6.
With TMSE the figure was 15.9.
As for TMGE, the figure is 14.8; as for TMPA, at most 0.25; as for DMSE, at most 0.25.
For TMWI, the enrichment ratio is at most 0.25.
As for TMNE, the figure is at most 0.25; as for NHGE, at most 0.25.
